PubChem BioAssay AID602336 (NMMLSC, 2012)
This is one part of the list. Unmarked numbers belong to inactive results. Rule as the data show it: active = inhibition above about 25%; inactive = the rest.

system: Botulinum neurotoxin type F light chain protease (Clostridium botulinum); test: inhibition of botulinum toxin F LC protease – biochemical, flow cytometry, cherry pick 2, confirmation (AID 602336); conditions: multiplex microsphere protease cleavage assay, at 10 µM, active compounds read high

Row | Structure (SMILES) | inhibition
1 | Cc1ccc(CNC(=O)c2cccc3c2C(=O)c2ccc(N4CCC(C)CC4)cc2S3(=O)=O)cc1 | 6.1%
2 | CCOc1ncccc1C(=O)OCC(=O)c1c[nH]c2ccccc12 | 3%
3 | CC(=O)OCCN(CCCn1c(-c2ccncc2)nc2ccccc21)c1nc(-c2ccc(C)cc2)cs1 | 4%
4 | O=C(CN1CCN(c2ccccc2O)CC1)NC(=O)NCc1ccccc1 | -4.3%
5 | COc1ccc(-c2cc3c(c4c2ccn4C)C2CCC3C2)cn1 (stereo not drawn) | 4.4%
6 | O=C(OCC(=O)c1c[nH]c2ccccc12)c1cccc(O)c1 | -3.8%
7 | Cc1cc2cc(CNC(=O)c3ccc(S(=O)(=O)N4CCOCC4)cc3)ccc2[nH]1 | -10.8%
8 | Cc1cc2ccccc2n1CCNC(=O)COc1ccc2ccccc2c1 | -12.9%
